# Compound activity from PubChem BioAssay.
# AmpC inh detg = qHTS Inhibitors of AmpC Beta-Lactamase (assay with detergent); P00811; AmpC hydrolysis of nitrocefin, absorbance 480 nm, 0.01% Triton; Potency, µM (highest dose often 114 µM), inactives show at the highest dose activity change, negative = inhibition, usual class: inhibitors; 370,000 compounds, 0.041% hits;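 further: 0% = no-compound wells and -100% = no-enzyme wells; nearly all actives have a fitted effect of over 25% in size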
# Target sequence (P00811 whole entry, looked up): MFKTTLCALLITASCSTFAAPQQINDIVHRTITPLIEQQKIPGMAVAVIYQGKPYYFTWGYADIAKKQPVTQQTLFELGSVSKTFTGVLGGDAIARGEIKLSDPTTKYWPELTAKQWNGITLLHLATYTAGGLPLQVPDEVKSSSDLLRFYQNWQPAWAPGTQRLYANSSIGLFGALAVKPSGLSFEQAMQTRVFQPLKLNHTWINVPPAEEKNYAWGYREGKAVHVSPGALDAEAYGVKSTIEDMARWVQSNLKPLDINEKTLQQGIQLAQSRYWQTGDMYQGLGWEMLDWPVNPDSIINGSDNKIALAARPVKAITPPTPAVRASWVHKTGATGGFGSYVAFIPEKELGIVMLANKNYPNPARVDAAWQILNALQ
#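 20 mM phosphate pH 7.0 + 0.01% (detergent screen) or 0.0001% Triton X-100; 5.3 nM AmpC reagent; cpd preinc 15 min RT; nitrocefin (800 uM stock) to start; A480 q20 s × 4 min; Activity was normalised to no-enzyme and no-compound control wells.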
# Pf growth 96h = Primary qHTS for delayed death inhibitors of the malarial parasite plastid, 96 hour incubation | P. falciparum luciferase reporter growth, 96 h | Potency, µM (doses to about 28.7 µM), without a hit: top-dose activity change, negative = inhibition, hits mostly inhibitors | 320,000 compounds, 6.9% hits | AID 504834, 2011; further: on the % scale 0 is the no-effect control and ±100 the full control effect
#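 Readout is luminescence from an integrated firefly luciferase in P. falciparum. Red cells, 2% hematocrit and 0.05% parasitemia final, were cultured with compound through two parasite generations (96 hours) at 37 C, 5% CO2.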
# Pf growth 48h = Primary qHTS for delayed death inhibitors of the malarial parasite plastid, 48 hour incubation; P. falciparum luciferase growth in erythrocytes, 48 h; Potency, µM (series often up to 28.7 µM), without a hit: at the top dose activity change, negative = inhibition, most hits filed as inhibitors; 310,000 compounds, 5.9% hits; further: on the % scale 0 is the no-effect control and ±100 the full control effect
#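 Luminescence readout; reporter = integrated firefly luciferase in P. falciparum. RBC culture at 2% hematocrit, 0.1% parasitemia final, 37 C/5% CO2; decreased signal taken as growth inhibition.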
# Sm TGR inh = qHTS Assay for the Inhibitors of Schistosoma Mansoni Peroxiredoxins | AID 485364, 2010 | 360,000 compounds, 3% hits | purified TGR, DTNB reduction, TNB absorbance 405 nm | Potency, µM (top dose mostly 114 µM), for the others: top-dose activity change, negative = inhibition, actives largely listed as inhibitors; further: on the % scale 0 is the no-effect control and ±100 the full control effect; nearly all actives have a fitted effect of over 60% in size
#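 TGR 20 nM + NADPH 100 uM (dispensed conc.), cpd preinc 15 min RT; start with NADPH (500 uM addition) then DTNB (15 mM addition). Kinetic TNB absorbance, 405 nm filter. Four-parameter Hill fit across titration.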
# AmpC inh no detg = qHTS Inhibitors of AmpC Beta-Lactamase (assay without detergent) | P00811 | AmpC nitrocefin hydrolysis, absorbance 480 nm, 0.0001% Triton | Potency, µM (titrated, usually from 57.1 µM), inactives show at the highest dose activity change, negative = inhibition, actives largely listed as inhibitors | 330,000 compounds, 0.52% hits | AID 485341, 2010;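 further: plate controls were no compound for no effect and no enzyme for full effect; nearly all actives have a fitted effect of over 20% in size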
#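 AmpC (5.3 nM in the dispensed reagent) in 20 mM phosphate pH 7.0 with 0.01% (detergent screen) or 0.0001% Triton X-100 was preincubated with compounds for 15 min at room temperature. Nitrocefin was then added from an 800 uM solution, and hydrolysis was followed at 480 nm.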
# SARS PLP yeast = qHTS of Yeast-based Assay for SARS-CoV PLP; S. cerevisiae expressing SARS-CoV PLpro, growth rescue; Potency, µM (top dose mostly 32.9 µM), without a hit: top-dose activity, positive = growth rescue, most hits filed as activators; 330,000 compounds, 0.19% hits; calls by dose curve; further: 0% is about no effect; nearly all actives have a fitted effect of over 55% in size
# * hit, by the source's call; ? = inconclusive; / = no result shown; ! = repeats disagree; [ ] = remark or other dose. Shown are actives, neighbours in structure and some others; about 12% of the full set was active somewhere. Unless noted, the call rests on the fitted dose curve; in most records, active means well fitted curve in the direction sought with a large enough effect; inconclusive means small, poorly fitted or top-dose-only effect, or another doubt; inactive means no such curve, though single readings can be large; an effect the other way counts as inactive or inconclusive. Potency means the concentration at half of the fitted maximal effect.
SMILES,AmpC inh detg,Pf growth 96h,Pf growth 48h,Sm TGR inh,AmpC inh no detg,SARS PLP yeast
O=C(COCc1ccccc1)N[C@@H]1c2ccccc2CC[C@@H]1OCc1ccccc1,/,/,/,/,-3%,10%
COc1ccc(NC(=O)Cn2c(=O)n(Cc3ccco3)c(=O)c3sc4ccccc4c32)cc1Cl,-6%,/,/,-11%,/,/
COC(=O)C1=C(C)NC(=O)NC1c1ccco1 (stereo not drawn),-15%,-22%,-50%[5.75 µM],-11%,-15%,0%
CCCCOP(=O)(c1ccc(N(C)C)cc1)C(Nc1ccccc1)c1ccccc1 (stereo not drawn),-9%,15µM*,?,-19%,133%,-75%
Cc1ccc(NC(=O)CSc2nc3ccccc3c(=O)n2CCCC(=O)NCCCN2CCOCC2)cc1C,6%,13µM*,?,-1%,227%,-1%
CCc1cc2c(cc3c(=O)n(CC(=O)NC4CCC(C)CC4)nc(CC)n32)s1 (stereo not drawn),16%,/,/,8%,/,/
CCc1nc2ccc(C(=O)NCc3ccco3)cc2nc1CC,3%,/,?,28µM*,-11%,-5%
COc1ccc(C(=O)NCc2nnc(SCC(=O)N3CCCCCC3)o2)cc1OC,-1%,-14%,5%,-3%,-10%,0%
COc1cc(S(=O)(=O)Nc2ccc3c(c2)C(=O)N(C)C3=O)ccc1NC(C)=O,/,/,/,/,-7%,-5%
O=C(/C=C/c1cn(CC(O)CN2CCCCCC2)c2ccccc12)c1cccs1 (stereo not drawn),-10%,-9%,12µM*,-21%,112%,-1%
O=c1c2cc(NC(=S)N3CCCC3)ccc2nc2n1CCCCC2,-1%,?,3%,9%,-9%,3%
Cc1c(NC(=O)CSc2ccc(Cl)cc2)c(=O)n(-c2ccccc2)n1C,6%,24%,18%,-2%,11%,-1%
O=C(CSc1n[nH]c(-c2ccncc2)n1)c1cccc([N+](=O)[O-])c1,1%,-12%,-16%,-9%,-35%,0%
O=C(CN(Cc1ccc(F)cc1)C(=O)CNS(=O)(=O)c1ccccc1)NCc1ccco1,-11%,-3%,2%,-10%,81%,10%
CC1(C)NC(=O)N(CCOCCOc2ccc3ccccc3c2Br)C1=O,-11%,3.7µM*,/,-20%,120%,9%
COc1ccc(OCc2nnc(SCC(=O)N3CCCCC3)o2)cc1,-3%,12µM*,4%,10%,-3%,1%
Oc1ccccc1/C=N/c1c(-c2ccco2)nc2ccccn12,-12%,/,-22%,50µM*,154%,-2%
COc1ccc(CCNC(=O)c2ccc3c(c2)N(Cc2cc(C)ccc2C)C(=O)c2ccccc2S3=O)cc1OC (stereo not drawn),4%,/,/,10%,/,/
Cc1nnc(C)n1/N=C/c1c(O)ccc2ccccc12,-7%,-24%,-11%,28µM*,-28%,-1%
O=C(Nc1ccc(Cc2ccc(NC(=O)N3CCOCC3)cc2)cc1)N1CCOCC1,3%,4.1µM*,?,2%,1%,2%
Cc1cccc([C@@H]2[C@@H]3C(=O)N(Cc4ccccc4)C(=O)[C@@H]3[C@]3(Cc4ccc(Cl)cc4)C(=O)N(c4cccc(Br)c4)C(=O)N23)c1,1%,?,?,3%,-21%,0%
CC(=O)c1ccccc1NC(=O)COC(=O)/C(=C/c1ccccc1)n1nnnc1C,-7%,2.1µM*,5.9µM*,?,-2%,-4%
CC[N+](CC)(CCNC(=O)C(=O)NCC[N+](CC)(CC)Cc1ccccc1Cl)Cc1ccccc1Cl,/,6µM*,?,/,/,/
O=C(Nc1ccc2c(c1)OCO2)c1cccs1,10%,7%,53%,-2%,/,/
CCN(CC(=O)N1CCOCC1)S(=O)(=O)c1ccc(Cl)cc1,5%,-10%,14%,?,-16%,21%
CCOc1ccccc1NC(=O)C(=O)N/N=C/c1cc(Br)ccc1O,-3%,-26%,2.3µM*,0%,-15%,7%
CCOC(=O)c1ccc(NS(=O)(=O)c2ccc3c(c2)CCN3C(=O)CC)cc1,20%,/,/,-27%,/,/
